USP1-UAF1 inh = blocks the human USP1/UAF1 deubiquitinase complex; Potency, µM (series often up to 57.1 µM), for the others: top-dose activity change, negative = inhibition, most hits filed as inhibitors; O94782; recombinant USP1/UAF1, Ub-Rhodamine cleavage fluorescence; 390,000 compounds, 0.23% hits; active means well fitted inhibition curve with a large enough effect; inconclusive means small, poorly fitted or top-dose-only effect; inactive means no such curve, though single readings can be large or run the other way; further: potency means the concentration at half of the fitted maximal effect; on the % scale 0 is the no-effect control and ±100 the full control effect; nearly all actives have a fitted effect of over 60% in size
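Step one: compound is pinned into 1nM USP1/UAF1 in HEPES pH 7.8 buffer with TCEP. Step two: 15 min room-temperature incubation. Step three: Ub-Rho (150nM final) starts cleavage, tracked by fluorescence over six one-minute reads.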
D1 ag = human D1 receptor agonism | P21728 | 360,000 compounds, 1% hits | activation, % at 2 µM | HEK293 T-REx D1 cells, calcium flux, agonist mode; further: 0% is about no effect
Target sequence (P21728 whole entry, looked up): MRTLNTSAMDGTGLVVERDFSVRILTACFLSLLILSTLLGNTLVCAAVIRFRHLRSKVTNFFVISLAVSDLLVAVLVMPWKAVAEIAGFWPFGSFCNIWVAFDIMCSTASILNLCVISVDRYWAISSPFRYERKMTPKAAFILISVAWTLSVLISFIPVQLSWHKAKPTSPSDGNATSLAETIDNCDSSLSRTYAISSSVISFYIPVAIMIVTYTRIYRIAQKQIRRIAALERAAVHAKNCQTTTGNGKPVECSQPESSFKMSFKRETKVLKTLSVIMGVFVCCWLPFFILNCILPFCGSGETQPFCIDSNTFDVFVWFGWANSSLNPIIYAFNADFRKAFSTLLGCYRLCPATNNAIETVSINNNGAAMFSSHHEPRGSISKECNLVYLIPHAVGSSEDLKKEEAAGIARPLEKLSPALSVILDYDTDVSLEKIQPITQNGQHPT
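Inducible HEK293 T-REx D1 cells, force-coupled to calcium signalling, were plated at 4000 cells/well with tetracycline and held overnight at 30 C. After no-wash calcium dye loading, compound-evoked calcium rise over 180 s flagged agonists.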
TRHR PAM = allosteric enhancers of human TRH receptor; enhancement, % at 2 µM; AID 493056; TRHR cells, fluo-8 calcium fluorescence, EC20 TRH enhancement; 360,000 compounds, 0.66% hits; in the data active means enhancement above about 30%; further: 0% is about no effect
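Enhancer read-out: after compound pinning and an initial kinetic agonist-mode read, an EC20 of TRH (10 nM final) was injected and fluo-8 calcium signal (Ex 480/Em 530) followed at 1 s/cycle for 100 cycles in TRHR-expressing cells.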
D1 antag = human D1 dopamine receptor antagonism | P21728 | 360,000 compounds, 3.2% hits | activity change, negative = inhibition, % at 10 µM | HEK293 TREx D1 cells, calcium flux, dopamine EC80; active compounds read low; in the data active means activity change below about -30%; further: on the % scale 0 is the no-effect control and ±100 the full control effect
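Calcium flux readout: force-coupled, inducible Hek293 Trex D1 line, cells induced overnight at 30 C with tetracycline, dye-loaded 30–90 min at RT. Antagonism scored against EC80 dopamine challenge given 180 s after compound.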
TRHR ag = activates the human TRH receptor. P34981. TRHR cells, calcium flux fluo-8, FDSS agonist mode. activation, % at 2 µM. 360,000 compounds, 0.18% hits. AID 493084; further: 0% is about no effect
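Steps: seed TRHR cells overnight; add fluo-8 no-wash Ca dye, RT 30 min–1.5 h; record 10 s baseline; pin-transfer compounds; monitor fluorescence 1 cycle/s for the agonist window. Calcium increases flag candidate agonists.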
D1 PAM = potentiators of human D1 dopamine receptor | HEK293 TREx D1 cells, calcium flux, dopamine EC20 potentiation | potentiation, % at 10 µM | 360,000 compounds, 0.036% hits; in the data active means potentiation above about 30%; further: 0% is about no effect
Active calls of the source: *; u = inconclusive; x = no result given; ! = a repeat was not active. A selection: hits, their analogues and other compounds. The true share with any hit is near 4.4%. Unless noted, no stated cut-off is given here; in the data, active means activation above about 30%; inactive means the rest.

SMILES	USP1-UAF1 inh	D1 ag	TRHR PAM	D1 antag	TRHR ag	D1 PAM
CCOC(=O)c1ccc(/C=C2/C=C(c3ccccc3)N(c3ccc(Cl)c(C(=O)O)c3)C2=O)cc1	25µM*	103*	5	4	24	-1
COc1ccc(C2CNC(=O)C2)cc1OC1CCCC1 (configuration not stated)	u	1	-16	-42*!	0	2
C#CCOCCOCCOCCNc1nc(N2CCN(C(=O)[C@H]([C@@H](C)CC)n3cc([C@@H](N)CC(C)C)nn3)CC2)nc(N2CCN(C(=O)[C@H](CCCCN)n3cc([C@@H](N)CC(C)C)nn3)CC2)n1	-10%	-3	38*	1	0	-4
OC(CNCCc1ccc(C(F)(F)F)cc1)COc1cccc2ccccc12 (configuration not stated)	-8%	42*	4	12	2	6
CN1CCN(CC(O)(c2ccc(Cl)cc2)c2ccc(Cl)cc2)CC1	-22%	24	-1	-30*	2	-8
O=C(Cc1ccc(-c2ccccc2)cc1)NCCN1CCOCC1	-5%	1	0	-12	0	7
Cc1cccc(OCc2nnc(SCC(=O)Nc3ccc(C)cc3C)o2)c1	-13%	-1	1	3	-1	0
CN(C)c1ccc(CNCCC(Cc2ccccc2)c2ccco2)cc1 (configuration not stated)	-9%	47*	8	11	3	-7
CCOc1ccc(NC(=O)c2cc3sc(Cl)cc3n2CC)cc1	11%	0	1	-12	0	1
Cc1ccc(C)c(NC(=O)CCC(=O)NNC(=O)COc2cc(C)ccc2C)c1	-15%	0	6	-38*	-1	-7
CN(C)CCCNC(=S)NCC(c1ccc(Cl)cc1Cl)c1c[nH]c2ccccc12 (configuration not stated)	-13%	61*	-2	-40*	2	-4
CCCC(CCC)C(=O)Nc1ccncc1	-7%	17	6	-7	-1	-3
COc1ccc(CNC(=O)CC(c2ccc(OC)cc2)N2Cc3ccccc3C2=O)cc1 (configuration not stated)	-5%	1	-2	4	0	0
COc1ccc(-c2nnc(SCC(=O)NC3CCCC3)nc2-c2ccc(OC)c(OC)c2)cc1OC	-10%	1	33*	-7	0	2
O=c1oc2ccccc2n1CCCOc1ccccc1Cl	-17%	6	1	-2	0	-3
COc1ccc(C(=O)NNC(=O)c2ccc3ccccc3c2)cc1	-16%	x	x	x	x	x
COc1ccccc1NC1=C(C)C(=O)CC1	-17%	-3	6	1	0	0
COc1ccc(-c2nc3cc(NC(=O)COc4ccccc4C)ccc3o2)cc1	u	10	-3	-54*	1	4
Cc1ccccc1C(=O)Nc1ccc(-c2nc3ccc(C(=O)c4ccccc4)cc3[nH]2)cc1	-3%	4	-6	-42*	1	-5
COc1ccccc1CC(=O)NCc1csc(-c2cccs2)n1	-13%	2	0	4	0	2
Cc1nc(SCC(=O)Nc2ccc3c(c2)OCCO3)nc(C)c1C	-12%	3	-6	-4	0	11
CSc1nc2sc3c(c2c(=O)n1C)CCCC3	6%	2	2	6	0	-2
CCOc1ccc(CCNC(=O)c2ccc(CS(=O)(=O)c3ccccc3C)o2)cc1OCC	6%	1	-3	3	0	-2
CC[C@H](C)[C@@H](C(=O)NCCCCCCCCCCC(=O)N1CCN(C(=O)OC(C)(C)C)CC1)n1cc(CCCCN=C(NC(=O)OC(C)(C)C)NC(=O)OC(C)(C)C)nn1	x	6	1	13	0	-10
Cc1cc(=O)n2c(C(=O)Nc3ccc(Br)cc3)c(C(=O)Nc3ccccc3)sc2n1	-9%	2	7	-1	0	-1
SMILES	USP1-UAF1 inh	D1 ag	TRHR PAM	D1 antag	TRHR ag	D1 PAM
COc1ccc(Cn2c(=O)n(-c3ccc(F)c(Cl)c3)c(=O)c3c2c2cc(OC)ccc2n3C)cc1	u	2	4	5	1	-2
O=C1C2C3C=CC(C3)C2C(=O)N1CCCCCCN1C(=O)C2C3C=CC(C3)C2C1=O (configuration not stated)	-1%	2	32*	2	0	0
COc1ccc(C2=NNC(c3cccs3)=Nc3ccc(OC)cc32)cc1	-4%	-1	7	-39*	0	1
CN1CCc2c(sc3c2C(=O)NC(c2ccc(OC(=O)c4ccccc4)cc2)N3)C1 (configuration not stated)	-22%	114*	-4	-10	22	-2
CC1=C(C(=O)N2CCOCC2)C(c2ccc(Br)cc2)NC(=S)N1c1ccccc1 (configuration not stated)	-8%	1	0	-42*	0	-5
CCOc1ccc(CCNC(=O)CSc2nnnn2-c2ccccc2)cc1OCC	-4%	-1	7	6	-4	-2
O=C(NNC(=O)C1CCN(Cc2ccccc2)CC1)c1cccc(Cl)c1	-1%	6	4	-62*	1	-11
CSCCC(NC(=O)c1ccccc1Cl)C(=O)N(C)CC(=O)Nc1ccc(N2CCOCC2)cc1 (configuration not stated)	-16%	1	14	2	0	-4
CCOC(=O)C1=C(COC(=O)C(CC)c2ccccc2)NC(=O)NC1C (configuration not stated)	-1%	2	-7	-36*	1	-6
Cc1cccn2cc(-c3cccc(NC(=O)C(C)C)c3)nc12	-14%	-3	4	4	-1	0
COc1ccc(CCNC(=O)Cn2nnc(-c3ccc(C(F)(F)F)cc3)n2)cc1OC	-29%	4	-1	-12	1	-3
O=C1NC(=Nc2ccccc2Cl)S/C1=C\c1cc([N+](=O)[O-])ccc1O	u	76*	0	10	8	-8
CCOC(=O)C1=C(CN2CCN(C(=O)OCC)CC2)NC(=O)NC1c1ccc2c(c1)OCO2 (configuration not stated)	-12%	1	0	-9	0	-1
COc1ccc(N2CCN(S(=O)(=O)c3ccc4c(c3)C(C(C)C)C(=O)N4)CC2)cc1 (configuration not stated)	u	14	-4	-8	1	-4
CC(C)(C)c1ccc(OC(=O)c2cccnc2)cc1	-10%	42*	5	4	0	-6
CCN1CCN(c2csc3ccc(C)cc3c2=O)CC1	-20%	1	-4	2	0	3
CCCC(=O)OCC(=O)NCc1ccc(Cl)cc1	-16%	2	6	11	-1	-3

High-throughput results: PubChem BioAssay, National Center for Advancing Translational Sciences (NCATS)
